About 83,000 compounds went through this panel and 20% of them were active in at least one assay; those are over-represented in the sample as a whole.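 The endpoint reported here, percent growth, reads 100 for growth as untreated, 0 for no net growth and -100 for all cells dead.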 The source made the active and inactive calls. How the source made its calls: active means growth percent below 10; inactive means the rest.
These compounds were tested on KM12 colon (assay: NCI-60 one-dose screen, 48 h (100 = growth as untreated, 0 = no growth, -100 = all killed)). Conditions: 10 µM unless noted.
`C=C1CC[C@@H]2[C@]3(C)COC(c4cn(-c5ccccc5)nc4-c4cccc([N+](=O)[O-])c4)O[C@@H]3CC[C@@]2(C)[C@@H]1C/C=C1/C(=O)OC[C@H]1O` (some centres undefined) was tested, and the growth was 7.66% (active).
In the case of `Cc1ccc(NC(=O)CN2CCN(c3ncnc4c3cnn4-c3ccccc3)CC2)cc1`, the growth is reported as 89.9% (inactive).
`Cc1cc(C)cc(C(=O)Nc2cccc(-c3cn(-c4ccc(S(N)(=O)=O)cc4)nn3)c2)c1` was tested, and the growth was 36.1% (inactive).
`O=C(C1=CNC(=S)NC1c1ccc(O)cc1)c1cc2ccccc2oc1=O` (centres undefined) was tested, and the growth was 95.8% (inactive).

The compounds below were run on MDA-MB-468 breast in the same assay as above. Conditions: 10 µM unless noted.
With `CC1=C(C#N)C2=NNCC(c3ccccc3)=NN2C(c2ccccc2)=C1` the growth was 124% (inactive).
With `N#Cc1c(-c2ccc(Cl)cc2)nc2n[nH]c(-c3ccc(Cl)cc3)c2c1-c1cccs1` the growth was 50.8% (inactive).
In the case of `COc1c(F)ccc(C(=O)Nc2ccc3nc(NC(=O)C4CCCN(S(=O)(=O)c5cccc(Br)c5)C4)sc3c2)c1F` (centres undefined), the growth is reported as 98.1% (inactive).
For `O=c1[nH]c2ccc(Cl)cc2cc1CSc1nccc(-c2ccc(Cl)cc2)n1`, the growth was 29.7% (inactive).
In the case of `O=C(O)c1cccc(-c2ccc(/C=N/NC(=O)c3[nH]c4ccc(Br)cc4c3-c3ccccc3)s2)c1`, the growth is reported as 15.7% (inactive).
With `O=c1[nH]c(=O)c2c(-c3cc4ccccc4oc3=O)ccnc2[nH]1` the growth was 57.9% (inactive).
In the case of `COc1cccc(/C=C/c2nc3ccccc3c(=O)n2CC(=O)Nc2ccc(Cl)cc2)c1`, the growth is reported as 108% (inactive).
In the case of `O=C(/C=C/c1ccc(-c2ccccc2)cc1)c1nc2ccccc2n1Cc1ccc(Br)cc1`, the growth is reported as 49.6% (inactive).
For `COc1ccc2c(c1)c(/C=N/Nc1ccc3ccccc3n1)cn2C`, the growth was -41.6% (active).
With `COc1c(F)ccc(C(=O)Nc2ccc3nc(NC(=O)C4CCCN(S(=O)(=O)c5ccc(Br)c(F)c5)C4)sc3c2)c1F` (centres undefined) the growth was 92% (inactive).
`Nc1cc2ccccc2c(=O)n1NC(=O)c1ccc(I)cc1` was tested, and the growth was 98.9% (inactive).
In the case of `CCN(CC)c1ccnc(CNCCSC(c2ccccc2)(c2ccccc2)c2ccc(OC)cc2)c1`, the growth is reported as -64.1% (active).
In the case of `N#Cc1c(-c2ccccc2Cl)cc(-c2c[nH]c3ccccc23)[nH]c1=O`, the growth is reported as 20.7% (inactive).
With `N#Cc1ccc(/C=N/NC(=O)c2[nH]c3ccc(Br)cc3c2-c2ccccc2)o1` the growth was -13.6% (active).
For `Cc1nc(Nc2ncc(C(=O)Nc3c(C)cccc3Cl)s2)cc(N2CCN(CCCNC(=O)COc3ccc(C4CCC(=O)NC4=O)cc3)CC2)n1` (centres undefined), the growth was -23.4% (active).
For `Cc1cc(=O)oc2cc(OCCCOc3ccc(/C=C/C(=O)Nc4ccccc4N)cc3)ccc12`, the growth was -48.1% (active).
In the case of `COc1c(F)ccc(C(=O)Nc2ccc3nc(NC(=O)C4CCCN(S(=O)(=O)c5ccc(C(F)(F)F)cc5)C4)sc3c2)c1F` (centres undefined), the growth is reported as 104% (inactive).
`Cc1sc2c(c1C)C(c1ccc(Cl)cc1)=N[C@@H](CC(=O)NCCCCCNC(=O)COc1ccc(C3CCC(=O)NC3=O)cc1)c1nnc(C)n1-2` (some centres undefined) was tested, and the growth was -20.8% (active).
For `COc1ccc(C(=O)/C=C/c2ccc(OCc3ccc(F)cc3)c(OC)c2)cc1OC`, the growth was 8.91% (active).
In the case of `CCCCSc1nc(Nc2ccc(S(N)(=O)=O)cc2)c(C#N)c(-c2ccc(Cl)cc2)n1`, the growth is reported as 76% (inactive).
With `CC(C)CCNC(=O)N/C(N)=N/c1nc2ccccc2s1` the growth was 5.8% (active).
For `CN(C)c1nc(NCCNS(=O)(=O)c2ccc(C3=Nc4c(N)nc(N)nc4NC(c4ccc(F)cc4)C3)cc2)nc(Nc2ccc(F)cc2)n1` (centres undefined), the growth was -40.7% (active).
With `Cn1cc(-c2cc3nc(-c4cn(C)c5ncccc45)cc(N)n3n2)c2ccccc21` the growth was -24.7% (active).
With `COc1ccc(-c2cc(C(=O)NCc3ccccc3)nn2-c2ccc(S(C)(=O)=O)cc2)cc1OC` the growth was 100% (inactive).
In the case of `COc1ccc(-c2ccc(SCC(=O)Nc3ccc(S(N)(=O)=O)cc3Br)nn2)cc1`, the growth is reported as 86.9% (inactive).
For `C#CCOc1cc(N(CC)CC)ccc1C(C(=O)NC(C)(C)C)N(C(=O)C1CCc2cc(F)ccc2O1)c1cc(C)cc(C)c1` (centres undefined), the growth was 24.3% (inactive).
In the case of `N#Cc1c(-c2ccc(Br)cc2)nc2n[nH]c(-c3ccc(Br)cc3)c2c1-c1ccc(F)cc1`, the growth is reported as 110% (inactive).
With `CSc1ccc(NC(=O)c2ccc3nn(/C(C#N)=C/c4ccccn4)nc3c2)cc1` the growth was -94% (active).
With `Cc1ccc(NC(=O)CN2CCN(c3ncnc4c3cnn4-c3ccccc3)CC2)cc1` the growth was 87.1% (inactive).
For `O=C(C1=CNC(=S)NC1c1ccc(O)cc1)c1cc2ccccc2oc1=O` (centres undefined), the growth was 99.5% (inactive).

Source: PubChem BioAssay (NCI)
